Measurements as given in PubChem BioAssay (NCI).
Values joined by “and” are separate entries in the source; they are usually repeats but may differ in a detail not shown here. Equal values may be shown once. The panel holds about 79,000 compounds, 15% with a hit somewhere; the sample as a whole holds those more often. Unmarked numbers belong to inactive results. Active and inactive are the calls of the source. Rule as the data show it: active = growth inhibition above about 70%; inactive = the rest.

What was measured:
[1] = NCI Yeast Anticancer Drug Screen. Data for the rad50 strain (AID 155);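 also: 0% = growth of vehicle-only cultures of the same strain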; conditions: S. cerevisiae rad50 strain growth inhibition, active compounds read high; at 50.0 µM unless noted
Summary of the method: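 Cells are treated with compound, grown, and their growth is then scored against vehicle-only cultures of the same repair-deficient yeast strain.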

[2] = NCI Yeast Anticancer Drug Screen. Data for the mec2-1 strain (AID 157); conditions: S. cerevisiae mec2-1 strain, active compounds read high; at 50.0 µM unless noted
Summary of the method: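 Each compound was tested on mec2-1 yeast, a strain altered in DNA damage repair or cell cycle control. Growth inhibition is reported relative to vehicle.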

[3] = NCI Yeast Anticancer Drug Screen. Data for the sgs1 mgt1 strain (AID 161);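 also: 0% = growth of cultures given vehicle only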; conditions: S. cerevisiae sgs1 mgt1 strain, active compounds read high; at 50.0 µM unless noted
Summary of the method: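 Read-out: growth inhibition vs vehicle controls. Cells: mutant yeast strain deficient in DNA damage repair.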

[4] = NCI Yeast Anticancer Drug Screen. Data for the cln2 rad14 strain (AID 165);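 also: 0% = growth equal to vehicle treated cultures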; conditions: S. cerevisiae cln2 rad14 strain, active compounds read high; at 50.0 µM unless noted
Summary of the method: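 Test compounds were added to cln2 rad14 yeast cultures; inhibition of growth was then determined by comparison with vehicle treatment.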

[5] = NCI Yeast Anticancer Drug Screen. Data for the bub3 strain (AID 167); conditions: S. cerevisiae bub3 mutant strain, active compounds read high; at 50.0 µM unless noted
Summary of the method: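 Part of a panel of yeast mutants defective in DNA damage repair or cell cycle regulation. Each strain is grown with compound, and inhibition is calculated relative to solvent-treated cultures.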

[6] = NCI Yeast Anticancer Drug Screen. Data for the mlh1 rad18 strain (AID 175); conditions: S. cerevisiae mlh1 rad18 strain growth inhibition, active compounds read high; at 50.0 µM unless noted
Summary of the method: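 Inhibition values reflect reduced growth of mutant yeast versus vehicle-treated controls following compound exposure; the mutations affect DNA damage repair.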

| SMILES | growth inhibition [1] | growth inhibition [2] | growth inhibition [3] | growth inhibition [4] | growth inhibition [5] | growth inhibition [6] |
| --- | --- | --- | --- | --- | --- | --- |
| CCCCCCCCCCCCCCCCCCc1ccc(O)cc1O | -2.05% | -2.05% | -15.9% | 12.6% | 1.75% | -5.2% |
| CC(C)(C)C1CCC2c3c([nH]c4ccccc34)C3C(=O)N(c4cc(Br)cc(Br)c4)C(=O)C3C2C1 (centres undefined) | 14.3% | 9.15% | 7.75% | 18.9% | 21.8% | -46.5% |
| CCOC(=S)SCC(=O)CSC(=S)OCC | 73.8% (active) | 12.1% | 21.7% | 9.7% | 50.2% | 2.15% |
| C/C(=C\c1ccccc1)c1ccccn1 | -2.25% and -1.9% | -4.6% and -17.4% | -6.25% and 10.8% | -68.8% and -22.6% | -19.1% and 15.2% | -7.4% and 8.3% |
| O=c1n(-c2ccccc2)c(=O)n2n1C1C3C4C5C3C2C5(F)C41 (centres undefined) | -7.3% | 8.45% | 5.95% | 13.7% | 6.75% | 12.3% |
| CCOC(=O)c1c(C)[nH]c(C=O)c1C | 5.65% | 9.3% | 0.25% | 16.7% | -0.25% | 4.4% |
| CCCCCCCCCCCCCCCCNC(=O)C(=O)/C=C(\O)c1ccc(C)cc1 | 1.15% | -24.4% | 18.8% | -44.5% | 0.6% | 1.4% |
| Cc1c2cc[n+](C)c(C)c2cc2c1[nH]c1ccccc12 | 64.8% | 19.8% | 34.1% | 12.8% | 22.4% | 37.8% |
| CN(/C(=N/C(=S)NCc1ccccc1)SCc1ccccc1)c1ccccc1 | 38% | 29.6% | 35.6% | 9.45% | 38.1% | 58% |
| CC(C)CCC[C@@H](C)C1CCC2[C@@H]3CCC4C[C@@H](CCC=C(c5cc(Cl)c(O)c(C(=O)O)c5)c5cc(Cl)c(O)c(C(=O)O)c5)CC[C@]4(C)C3CC[C@@]21C (some centres undefined) | -26.4% | -21.9% | -14.7% | -41% | 8.5% | -45.9% |
| CCOC(=O)/C=C1\SC(C)(C)C1NC(=O)OCc1ccccc1 (centres undefined) | -73.2% | -30.5% | -6.15% | -18.1% | -0.2% | -15% |
| [Cu+2].[NH-]CC(=O)NC(Cc1ccccc1)C(=O)O.[NH-]CC(=O)NC(Cc1ccccc1)C(=O)O (centres undefined) | 30.9% | 2.4% | 10.6% | 17.5% | 0.9% | 10.6% |
| COc1cc2c(c(OC)c1OC)-c1ccc(OC)c(=O)cc1[C@@H](NC=O)CC2 | -11% | -14.5% | -22.9% | 4.15% | -8.05% | -29.8% |
| Cc1ccccc1NS(=O)(=O)N1CCCCC1 | -11.8% | -24.4% | -4.3% | 18.9% | 22.1% | -5.65% |
| O=[N+]([O-])c1cccc(Nc2nc(Cl)nc(Cl)n2)c1 | -0.65% | 21% | 5.25% | -8.25% | -18.8% | -14.5% |
| Cc1ccc(Nc2ccc(C)cc2[N+](=O)[O-])cc1 | 18.3% | -2.25% | 32.9% | 15.1% | 31.6% | 17.6% |
| CC(=O)Oc1cc(OC(C)=O)c2c(OC(C)=O)c3c(OC(C)=O)cc(C)cc3cc2c1 | 40.5% | 19.8% | 39.5% | 31.6% | 9.3% | 20.1% |
| NC(=O)Cc1ccc2c3c(cccc13)CC2 | 15.4% | 5.45% | 2.45% | -34.2% | 11.8% | 9.05% |
| CC(O)CCC(=O)c1nc2ccccc2s1 (centres undefined) | -14.4% | 19.2% | 5.95% | -6.3% | 4.95% | 3.5% |
| CCC(Cl)COP(=O)(OCC(Cl)CC)O/C(C)=C(\C)OP(=O)(OCC(Cl)CC)OCC(Cl)CC (centres undefined) | 13.8% | 13.3% | 27.4% | 9.7% | 0.4% | -1.7% |

| SMILES | growth inhibition [1] | growth inhibition [2] | growth inhibition [3] | growth inhibition [4] | growth inhibition [5] | growth inhibition [6] |
| --- | --- | --- | --- | --- | --- | --- |
| COC(=O)C(CCCCCCCC(C(=O)OC)c1nc2n(c1O)C(=N)N=N2)c1nc2n(c1O)C(=N)N=N2 (centres undefined) | -20.6% | -3.75% | -7.95% | 11.8% | 10.2% | 4.75% |
| Cc1cc(C)c(C(=O)c2cccc(C)c2C(=O)O)c(C)c1 | 4% | -20.8% | 7.85% | 14.1% | 9.85% | 18% |
| CCC(CC)NC(CC)COC(=O)c1ccc(N)cc1 (centres undefined) | 8.4% | -4.3% | -0.05% | -0.5% | 5.8% | -4.9% |
| CC[N+]1(CC)CCOC(=O)C1 | -15.8% | -2.6% | -3.9% | 22.9% | -19.4% | -26.9% |
| C/C(=N\NC(=O)c1ccncc1)c1cc(Cl)ccc1Cl | 2.9% | 5.4% | 4.65% | 8.15% | 0.35% | 8.7% |
| CSC(C1c2ccccc2N(c2ccc(C)cc2)c2[nH]c(=O)n(C)c(=O)c21)S(=O)(=O)c1ccc(C)cc1 (centres undefined) | 23.1% | 0% | -21.8% | -29% | 0.15% | 16.6% |
| COC(=O)C1(C)CCCC2(C)C1CCC1(O)C(O)C(C(C)C)=CCC21 (centres undefined) | 4.3% | -2.35% | 2.55% | -2.25% | -1.95% | 20.2% |
| COc1ccc2c(c1[N+](=O)[O-])CC[C@@H]1[C@@H]2CC[C@]2(C)C(=O)CC[C@@H]12 | 20.9% | 21.1% | 0% | 37% | 12.1% | -30.9% |
| CC(C)=NOc1ccccc1[N+](=O)[O-] | 8.65% | 6.15% | 7.15% | -14.7% | -13.2% | 12.1% |
| CC(=O)OCC1C2C=CC(C2)C1COC(C)=O (centres undefined) | 2.2% | -4.8% | -5.1% | -47.1% | -2.9% | 2.1% |
| O=C(NCC1CC1)c1cccs1 | -41.4% | -50.9% | -18.9% | -23.6% | -21.6% | -50.4% |
| CCN(CC)CCN(C(=O)C(C)(C)C)c1ccccc1N | -30.8% | -27.9% | -17.1% | -18.6% | -19.1% | -4% |
| O=C(O)c1cccnc1C(=O)O | -23.8% and 10.8% | -8.85% and -5.35% | 2.65% and -2.2% | -30.2% and 10.3% | -12% and -28.2% | 3.9% and 8.65% |
| C[n+]1cccc(C#N)c1 | 6.55% and 5.2% | 4.6% and -7.45% | -0.95% and 0.4% | -14.8% and -21.6% | 2.3% and -6.65% | -0.5% and 10.1% |
| CC(=O)c1ccccc1OB(F)F | 10.2% | -11.2% | 8.8% | -4.45% | 1.05% | -11.9% |
| O=C(OCc1ccccc1CN1CCCCC1)c1cccc(Cl)c1 | -2.85% | -7.7% | -6.3% | -10.3% | 7.35% | 2.3% |
| CCCCCCCCC1OC1CCCCCCCCOCC(O)CO (centres undefined) | 18.9% | -9.95% | -1.9% | -1.2% | -0.6% | -1.6% |
| O=C(C(/C=N/C(=S)NC1C(=O)Nc2ccccc21)=C(/O)c1ccccc1)c1ccccc1 (centres undefined) | 9.6% | -0.85% | 16.9% | 27.5% | 21.7% | -9.4% |
| COc1ccc(CCNC(=O)CCN2C(=O)CCC2=O)cc1OC | 8.7% | -12.8% | 1.55% | -3.25% | -14.8% | -2.9% |
